Our source for the binding signal values is paper PMC6212790, “How bacterial xenogeneic silencer rok distinguishes foreign from self DNA in its resident genome”.

Whole data set: some 33,000 sequences, median “e-score” near -0.037, cut for the highest 2% near 0.34. This excerpt belongs to a sample that is enriched for the highest values.

The target of this test is T1, GST-Rok (full length) (Bacillus subtilis subsp. subtilis str. …, UniProt O34857 1-191).
T1 sequence: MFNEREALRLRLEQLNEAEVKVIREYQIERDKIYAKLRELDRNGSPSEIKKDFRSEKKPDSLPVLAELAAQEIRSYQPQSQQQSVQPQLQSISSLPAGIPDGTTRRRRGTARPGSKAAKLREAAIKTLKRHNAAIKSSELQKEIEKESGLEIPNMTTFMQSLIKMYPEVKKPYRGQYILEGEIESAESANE
As to the kind of experiment: protein binding microarray; Rok is a gene silencer of Bacillus subtilis; high values mean tight binding. The following applies: protein: recombinant; tags: GST (pTH5325, pDEST15-Magic modified); dsDNA, one strand shown. A digest of the protocol: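 Each has a 25-mer constant primer and a 35-mer variable part from a de Bruijn sequence of order 10, covering every non-palindromic 8-mer at least 32 times (palindromic 16). Preference for each 8-mer is given as a rank-based, unitless enrichment score (E-score). Its range runs from 0.5 (most favored) to −0.5 (most disfavored).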
As for AGCAGCAG, the binding signal was -0.124 E-score. With CGTTAAGA, the binding signal came out at -0.0916 E-score. The result for GGTAGAAA reads 0.472 E-score. As to CATATATG, the binding signal was found to be 0.343 E-score.

As to CCAAGAAC, the binding signal is -0.19 E-score. Turning to CCACTGTC, the binding signal was found to be -0.188 E-score. On to TTATTAAA, for which the binding signal was found to be 0.168 E-score. Consider AAAAACTA, for which the binding signal was 0.417 E-score. The figure for GAATTTAA is 0.0678 E-score; for CGGTAGAC it is -0.0961 E-score.

TAGATATA: the binding signal came out at 0.339 E-score. GTGATTCA: the binding signal amounted to -0.0295 E-score. With GGAAACAA, the binding signal is 0.207 E-score. Regarding GTTAGATA, the binding signal was found to be 0.241 E-score. For the sequence ACATTCTC, the binding signal was 0.0677 E-score. For the sequence AGTAGAAG, the binding signal was found to be 0.228 E-score. Consider AGAATCTG, for which the binding signal was -0.0414 E-score.

Consider AGCCCTTA, for which the binding signal worked out at -0.135 E-score. On to CAATGTAC, for which the binding signal was 0.263 E-score. AACGGCTG: the binding signal was 0.0377 E-score. The result for AATCTAGG reads 0.231 E-score; that for ATATATGA, 0.287 E-score.

For the sequence CGCGACAG, the binding signal is 0.0354 E-score. As for AGTTCCAT, the binding signal came to 0.0525 E-score. On to AGTAGTTG, for which the binding signal worked out at 0.388 E-score. In the case of ATCTGGTC, the binding signal was -0.135 E-score. As to GTATAACA, the binding signal was 0.208 E-score. For ATGGTAGC, the binding signal was 0.287 E-score. The result for TGTAGGAA reads 0.0806 E-score. Regarding GAAGAGTA, the binding signal is 0.266 E-score. The result for GGCATCTA reads -0.0204 E-score.

For the sequence ACATAGAG, the binding signal turned out to be 0.00988 E-score. On to AGAACTAA, for which the binding signal amounted to 0.254 E-score. Regarding AACCTAAA, the binding signal came to 0.102 E-score. For CTACTTAA, the binding signal amounted to 0.372 E-score. Take GTTCTTAA: the binding signal is 0.122 E-score. As to ATTTATTG, the binding signal amounted to 0.348 E-score.

For the sequence TAAATTCA, the binding signal is 0.217 E-score. For the sequence AACTAGGC, the binding signal is 0.118 E-score. For the sequence CAAACTAG, the binding signal came to 0.329 E-score. Take AATCTTCG: the binding signal was 0.0665 E-score. As for GATATTAA, the binding signal is 0.365 E-score. With AATTTCTA, the binding signal amounted to 0.344 E-score. On to CTATGTAC, for which the binding signal was found to be 0.186 E-score.

For the sequence AACGACTC, the binding signal was -0.0273 E-score. As for AACAGTAG, the binding signal was found to be 0.354 E-score.

AGTAAGGA: the binding signal stood at -0.0123 E-score. For CATTCTAG, the binding signal was 0.259 E-score.

In the case of AGTAATTG, the binding signal stood at 0.29 E-score.

Take GATAGCTA: the binding signal came out at 0.35 E-score.

For the sequence ATTCGAAA, the binding signal is 0.159 E-score. The figure for ATGGACAT is 0.0858 E-score. For the sequence CAAACCAG, the binding signal came to -0.185 E-score. Turning to AAGATATA, the binding signal amounted to 0.313 E-score. Take AGCATGTC: the binding signal came out at 0.0983 E-score. Consider ACACTACA, for which the binding signal is 0.276 E-score. As to ATAGTCTG, the binding signal amounted to 0.347 E-score. The figure for TACTATAA is 0.439 E-score; for GCCATTCA it is 0.0688 E-score.

For the sequence ATTCGCAC, the binding signal was found to be -0.0552 E-score. With AGTTACTC, the binding signal came to 0.188 E-score.

Turning to AGCTATAA, the binding signal is 0.25 E-score. As to AAATATAC, the binding signal was 0.376 E-score.

Take GCATCGAC: the binding signal was 0.0744 E-score.

As to AGATTCGG, the binding signal was found to be 0.0606 E-score. The result for CTAATCTC reads 0.0718 E-score; that for CAGTTTTC, 0.0134 E-score. Consider GGAGGAAA, for which the binding signal was -0.0576 E-score. In the case of CATCAGGC, the binding signal was -0.154 E-score. The result for ACTACTGG reads 0.224 E-score. Turning to AACCCAAC, the binding signal was 0.212 E-score. In the case of AGGGTACG, the binding signal worked out at -0.168 E-score. Turning to GATAGTCA, the binding signal amounted to 0.0302 E-score. The figure for AAAAACTT is -0.0545 E-score; for GTAACTAC it is 0.394 E-score; for AGCTACTG it is 0.294 E-score. The result for CTTCATAC reads 0.0169 E-score. The figure for ACATATGG is 0.168 E-score; for GATTCTAA it is 0.134 E-score; for TGGTAGAA it is 0.468 E-score. In the case of CAAAGACC, the binding signal is -0.0604 E-score.

ATCTACCA: the binding signal was found to be 0.48 E-score. The result for TTATACAA reads 0.294 E-score; that for CTTAATAC, 0.18 E-score. Take CCCAGGCA: the binding signal came out at -0.18 E-score. As to CAGAGTTA, the binding signal was -0.0506 E-score.

For AATTTACG, the binding signal is 0.292 E-score. Turning to ATTGTTTA, the binding signal was -0.087 E-score. With CACGTATA, the binding signal came out at 0.243 E-score. For the sequence AGACTGTC, the binding signal turned out to be 0.0207 E-score. The result for CCTAGTAG reads 0.233 E-score.

Regarding ACCGGTAG, the binding signal stood at 0.374 E-score. Regarding AATATTTA, the binding signal was 0.325 E-score. With AGTAACTC, the binding signal is 0.0592 E-score.
